Assay outcomes deposited in PubChem by National Center for Advancing Translational Sciences (NCATS).
Rows were chosen to be rich in hits. Some 22% of all compounds tested hit in one or more screens of this group.
Shiga toxin inh: inhibitors of Shiga toxin in Vero cells; actives 9.2% (n = 290,000); inhibition, % at 38.7 µM; AID 2315; Vero cells, Shiga toxin protein synthesis inhibition reporter; in the data active = inhibition mostly above about 28%, no sharp cut-off; inactive = mostly below about 43%; note: 0% is about no effect
LmPK inhibitor: inhibitors of Leishmania mexicana pyruvate kinase | Q27686 | purified LmPK, Kinase-Glo ATP luminescence, 1 h | Potency, µM (series often up to 57.5 µM), without a hit: at the top dose activity change, negative = inhibition, most hits filed as inhibitors | actives 0.37% (n = 290,000) | AID 1721; note: potency is the fitted concentration of half-maximal effect; % is set by controls: 0 for no effect and ±100 for the full control effect
Target sequence (Q27686 whole entry, looked up): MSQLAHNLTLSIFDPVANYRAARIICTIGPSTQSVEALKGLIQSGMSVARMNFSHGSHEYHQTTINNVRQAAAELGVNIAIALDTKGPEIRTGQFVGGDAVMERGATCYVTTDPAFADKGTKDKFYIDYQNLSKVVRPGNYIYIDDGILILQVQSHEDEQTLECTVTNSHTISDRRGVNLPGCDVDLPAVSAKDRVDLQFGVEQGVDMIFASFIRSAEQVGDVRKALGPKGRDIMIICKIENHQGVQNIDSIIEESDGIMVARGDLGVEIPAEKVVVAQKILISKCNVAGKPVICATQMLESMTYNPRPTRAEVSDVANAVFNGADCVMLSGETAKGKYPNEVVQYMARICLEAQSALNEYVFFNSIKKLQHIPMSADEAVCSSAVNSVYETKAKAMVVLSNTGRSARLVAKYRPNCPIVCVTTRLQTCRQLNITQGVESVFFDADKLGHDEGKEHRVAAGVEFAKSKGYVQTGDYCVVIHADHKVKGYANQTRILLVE
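qHTS format; LmPK 0.1 nM; substrates PEP 0.5 mM and ADP 0.1 mM. One-hour room-temperature incubation, then coupled luciferase luminescence; 0.5 nM enzyme wells mark activation.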
Pf growth 48h: P. falciparum growth inhibition at 48 hours (one generation). P. falciparum luciferase growth in erythrocytes, 48 h. Potency, µM (doses to about 28.7 µM), for the others: at the top dose activity change, negative = inhibition, hits mostly inhibitors. actives 5.9% (n = 310,000); note: potency is the fitted concentration of half-maximal effect; % is set by controls: 0 for no effect and ±100 for the full control effect
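Compounds are pin-transferred into medium, infected erythrocytes (2% hematocrit, 0.1% parasitemia final) are added, and plates sit one parasite generation at 37 C in 5% CO2. Detection reagent is then added and luminescence measured.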
Pf growth 96h: P. falciparum growth inhibition at 96 hour, primary screen for plastid delayed-death inhibitors; P. falciparum luciferase reporter growth, 96 h; Potency, µM (highest dose often 28.7 µM), without a hit: at the highest dose activity change, negative = inhibition, most hits filed as inhibitors; actives 6.9% (n = 320,000); AID 504834; note: potency is the fitted concentration of half-maximal effect; % is set by controls: 0 for no effect and ±100 for the full control effect
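Plates of compound plus infected erythrocytes (2% hematocrit, 0.05% parasitemia final) incubate 96 hours, 37 C, 5% CO2. Detection reagent added; reduced luminescence from the parasites' luciferase reporter flags inhibition.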
Cycloheximide cs: counter-screen hit for Shiga toxin inhibitors, cycloheximide; cell reporter, cycloheximide protein synthesis inhibition counterscreen; max response, %; actives 12% (n = 300,000); AID 2314; in the data active = max response mostly above about 13%, no sharp cut-off; inactive = mostly below about 14%; note: read at 38.3 µM for the half of the compounds with a filed dose; 0% is about no effect
* marks the source's active call; other numbers are inactive results. Unless noted, calls come from the whole dose curve; as a rule, active = well fitted inhibition curve with a large enough effect; inconclusive = small, poorly fitted or top-dose-only effect, or another doubt; inactive = no such curve, though single readings can be large or run the other way.

Results for C=CCOc1cccc(/C=C2\C(=O)N(Cc3ccc(C)cc3)C(C)=C2C(=O)OC)c1 ?
Shiga toxin inh: -12; LmPK inhibitor: 6%; Pf growth 48h: 15µM*; Pf growth 96h: 6.6µM*; Cycloheximide cs: -1

How did O=C(NNC(=S)NC1CCCCC1)c1sc2ccccc2c1Cl do in these assays?
Shiga toxin inh: 27; LmPK inhibitor: 1%; Pf growth 48h: 20%; Pf growth 96h: -15%; Cycloheximide cs: 10*

What do the screens show for `COc1cc(/C=C(\C#N)C(=O)Nc2cccc(C(=O)O)c2)ccc1OCc1ccc(C)cc1`?
Shiga toxin inh: 74*; LmPK inhibitor: 5%; Pf growth 48h: 17%; Pf growth 96h: 7%; Cycloheximide cs: 26*

How did O=C(O)c1ccccc1C(=O)N1N=C(c2ccccc2)CC1c1ccccc1O (stereo not drawn) do in these assays?
Shiga toxin inh: 67*; LmPK inhibitor: -6%; Pf growth 48h: -17%; Pf growth 96h: inconclusive; Cycloheximide cs: 52*

How did COc1cc(C)ccc1OCc1cc(C(=O)N2CCC(c3ccc(F)cc3)C2)no1 (stereo not drawn) do in these assays?
Shiga toxin inh: 113*; LmPK inhibitor: 0%; Pf growth 48h: 49%; Pf growth 96h: 122%; Cycloheximide cs: 58*

What do the screens show for `O=C(c1ccccc1F)N1CCCc2ccccc21`?
Shiga toxin inh: 55*; LmPK inhibitor: 0%; Pf growth 48h: 21%; Pf growth 96h: inconclusive; Cycloheximide cs: 29*

How did CN1CCN(S(=O)(=O)c2ccc(NC(=S)NC(=O)c3ccc(Cl)cc3)cc2)CC1 do in these assays?
Shiga toxin inh: 52; LmPK inhibitor: 0%; Pf growth 48h: 4.7µM*; Pf growth 96h: 2.3µM*; Cycloheximide cs: 23*

How did CC(C)(C)OC(=O)N1CCN(C(=O)c2[nH]cnc2C(=O)Nc2nccs2)CC1 do in these assays?
Pf growth 48h: 21%; Pf growth 96h: -3%

What do the screens show for `Cc1cccc(OS(=O)(=O)NC(=O)OCC2CCCN3CCCCC23)c1` (stereo not drawn)?
Shiga toxin inh: -9; LmPK inhibitor: -1%; Pf growth 48h: -5%; Pf growth 96h: 24%; Cycloheximide cs: -6

Results for O=C(CSc1nc(=O)[nH]c2c1CCCC2)Nc1cc(C(F)(F)F)cc(C(F)(F)F)c1 ?
Pf growth 48h: 5%; Pf growth 96h: 25%

How did O=C(Nc1nnc(S(=O)(=O)N2CCCCC2)s1)c1cccc(Br)c1 do in these assays?
Shiga toxin inh: 19; LmPK inhibitor: -5%; Pf growth 48h: 15%; Pf growth 96h: -7%; Cycloheximide cs: -1

How did COc1ccc(-c2nc(N)ncc2-c2ccccc2OC)c(O)c1 do in these assays?
Shiga toxin inh: -7; LmPK inhibitor: 1%; Pf growth 48h: -23%; Pf growth 96h: -22%; Cycloheximide cs: -6

What do the screens show for `COc1ccc(C(=O)NCC(=O)NCC2(N(C)C)CCCCC2)cc1OC`?
Shiga toxin inh: -19; LmPK inhibitor: 4%; Pf growth 96h: inconclusive; Cycloheximide cs: -4

Results for CCN(C(=O)CN1C(=O)COc2ccc(S(=O)(=O)N3CCCCCC3)cc21)c1cccc(C)c1 ?
Shiga toxin inh: -2; LmPK inhibitor: 9%; Pf growth 48h: 3.3µM*; Pf growth 96h: inconclusive; Cycloheximide cs: 2

Results for Cc1ccc(CNC(=O)CNC(=O)c2c(C)nn(C)c2Cl)cc1 ?
Shiga toxin inh: -13; LmPK inhibitor: -3%; Pf growth 48h: 2%; Pf growth 96h: 4%; Cycloheximide cs: -2

How did CCc1ccc(-c2ccc3nnc(SC)n3n2)cc1 do in these assays?
Shiga toxin inh: 17; LmPK inhibitor: 6%; Pf growth 48h: 5%; Pf growth 96h: 16%; Cycloheximide cs: 22*

Results for N/C(=N\c1nc2ccccc2o1)NC(=O)c1ccc([N+](=O)[O-])cc1 ?
Shiga toxin inh: 12; LmPK inhibitor: -1%; Pf growth 48h: 15%; Pf growth 96h: 29%; Cycloheximide cs: -3

Results for Cc1nn(C)c(C)c1/C=N/NC(=O)c1csc2ccccc12 ?
Shiga toxin inh: 24; LmPK inhibitor: 6%; Pf growth 48h: 51%; Pf growth 96h: 14%; Cycloheximide cs: 18*

Results for Cc1ccc(C(=O)N2N=C(CC(C)C)CC2(O)C(F)(F)F)o1 (stereo not drawn) ?
Shiga toxin inh: 15; LmPK inhibitor: 11%; Pf growth 48h: inconclusive; Pf growth 96h: -4%; Cycloheximide cs: -1
